# Data as given in the supplement of paper PMC6555819.
# Assays:
# Test in all cases: PBM binding z-score (relative to random genomic background probes); higher = stronger binding; sequences stand for … in GC…GCGATTGACAGCGTAGAATGAAGG
# [1] = system: PPARg:RXRa DBDmut IVT, anti-RXR (DBD mutation: RXRa K156A/R161A, NR concentration 270 nM, RXRa partner concentration 90 nM)
# Procedure, shortened: (§1)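 Ligand-free nuclear receptor dimers were bound for 1 h to custom Agilent 4×180K protein-binding microarrays. Detection used antibodies against each partner (one per run). Binding z-scores rest on regression-normalized fluorescence, with random background probes as the reference.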
# [2] = system: PPARg:RXRa IVT, anti-PPARg (NR concentration 270 nM, RXRa partner concentration 90 nM)
# Procedure, shortened: as §1
# [3] = system: PPARg DBDmut:RXRa IVT, anti-PPARg (DBD mutation: PPARg1 K132A/R137A, NR concentration 270 nM, RXRa partner concentration 90 nM)
# Procedure, shortened: as §1
# [4] = system: PPARg DBDmut IVT, anti-PPARg (DBD mutation: PPARg1 K132A/R137A, NR concentration 270 nM)
# Procedure, shortened: as §1
# [5] = system: PPARg homodimer (NR concentration 180 nM)
# Procedure, shortened: as §1
# [6] = system: PXR:RXRa (NR concentration 270 nM, RXRa partner concentration 90 nM)
# Procedure, shortened: as §1
# [7] = system: PXR homodimer (NR concentration 270 nM)
# Procedure, shortened: as §1
# [8] = system: RARa:RXR (NR concentration 270 nM, RXRa partner concentration 90 nM)
# Procedure, shortened: as §1
# [9] = system: RARa homodimer (NR concentration 270 nM)
# Procedure, shortened: as §1
# [10] = system: RARb:RXRa (NR concentration 270 nM, RXRa partner concentration 90 nM)
# Procedure, shortened: as §1
# [11] = system: RARb homodimer (NR concentration 270 nM)
# Procedure, shortened: as §1
# [12] = system: RARg:RXRa (NR concentration 270 nM, RXRa partner concentration 90 nM)
# Procedure, shortened: as §1
# [13] = system: RARg homodimer (NR concentration 270 nM)
# Procedure, shortened: as §1
# [14] = system: RXRa DBDmut IVT, anti-RXR (DBD mutation: RXRa K156A/R161A, NR concentration 90 nM)
# Procedure, shortened: as §1
# [15] = system: RXRa homodimer (NR concentration 180 nM)
# Procedure, shortened: as §1
# [16] = system: THRa:RXRa (NR concentration 90 nM, RXRa partner concentration 90 nM)
# Procedure, shortened: as §1
# [17] = system: THRa homodimer (NR concentration 90 nM)
# Procedure, shortened: as §1
# [18] = system: VDR homodimer (NR concentration 270 nM)
# Procedure, shortened: as §1
# [19] = system: VDR:RXRa (NR concentration 270 nM, RXRa partner concentration 90 nM)
# Procedure, shortened: as §1
Sequence,PBM binding z-score [1],PBM binding z-score [2],PBM binding z-score [3],PBM binding z-score [4],PBM binding z-score [5],PBM binding z-score [6],PBM binding z-score [7],PBM binding z-score [8],PBM binding z-score [9],PBM binding z-score [10],PBM binding z-score [11],PBM binding z-score [12],PBM binding z-score [13],PBM binding z-score [14],PBM binding z-score [15],PBM binding z-score [16],PBM binding z-score [17],PBM binding z-score [18],PBM binding z-score [19]
ACTAGTTGGGCAGCTGAGGTCACACACAATTCGG,1.04,1.73,0.77,0.164,2.17,4.46,1.48,4.23,0.707,3.05,3.83,3.56,3.17,1.21,3.56,4.63,4.73,2.9,–
AGAATGAGGTTAAGAACAGGGAAACAGAATACAT,2.35,2.23,1.48,0.955,0.811,1.13,0.635,1.61,0.514,1.87,1.14,1.96,1.4,0.678,2.42,2.25,0.727,0.533,–
TCGGGTAGGTTACCAATGGGGCATTCAGCTTTCT,1.78,1.82,0.338,-0.222,0.725,0.647,-0.198,0.735,0.0772,1.41,1.04,1.63,0.754,0.101,0.683,0.482,0.377,0.0681,0.639
CATACAGGGTCAGCTAGGCCTGAGTAGGGACGGC,1.1,2.26,0.675,-0.0533,1.27,1.8,-0.411,3.27,0.583,3.86,2.93,4.26,4.49,1.02,4.15,2.71,0.977,0.628,2.61
TCTCGGAGGACACGAAGGTCAGAGCTTTCCAGAG,1.65,0.886,-0.279,-1.37,0.322,1.97,0.404,2.05,-0.212,3.38,3.78,2.79,3.63,0.904,1.69,2.87,0.784,1.03,–
TCTCGGTGGACACGAAGGTCAGAGCTTTCCAGAG,1,0.976,-1.18,-1.31,0.842,1.38,-0.107,1.55,-0.711,2.57,3.04,2.19,1.97,0.131,1.55,1.39,-0.0519,-0.0711,–
